Experimental data as given in PubChem BioAssay AID1259422 (The Scripps Research Institute Molecular Screening Center, 2018).
The whole screen tested about 640,000 compounds, of which about 9,300 (1.5%) were called active. This excerpt belongs to a sample that is enriched for actives. A number with no mark means an inactive call. Rule as the data show it: active = inhibition above about 32%; inactive = the rest.

Assay: TEAD-YAP interaction inhibition, primary screen, TEAD-YAP interaction inhibitor project, luminescence, HEK-TIYL cells (AID 1259422);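 also: 0% = median of test compound wells and 100% = reference inhibitor wells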
Details: TEAD-Gal4/YAP UAS-luciferase luminescence, at 9.12 µM, active compounds read high

Row | SMILES | inhibition
1 | COc1ccc(-n2nc3cc(C)c(NC(=O)c4ccccc4I)cc3n2)cc1 | -23.3%
2 | CCC(C)NC(=O)c1ccc(N2CCC3(CC2)OCCO3)c([N+](=O)[O-])c1 (stereo not given) | -13.8%
3 | Cc1cccc(N2CCN(C(=O)c3ccc4c(c3)C(=O)N(CCC3=CCCCC3)C4=O)CC2C)c1 (stereo not given) | -3.98%
4 | CC(=O)N1CCC(N(C(=O)C2CC2)c2ccc3c(c2)CCN3C(C)=O)CC1 | 46.4% (active)
5 | Cc1cc2nnn(C[C@@H](C)NC(=O)Cc3ccccc3)c2cc1C | -20.1%
6 | O=c1oc2ccc(Br)cc2cc1-c1cn2c(n1)sc1ccccc12 | 2.88%
7 | O=C(Cc1ccccc1)Nc1c(C(=O)N2CCCCCC2)cnn1-c1ccccc1 | -25.7%
8 | O=C(Cc1c(F)cccc1Cl)Nc1ccc(Cl)cn1 | -7.57%
9 | Cc1cc(NC(=O)COc2ccccc2Br)no1 | -74.2%
10 | CC(=O)c1c(C)[nH]c(C(=O)Nc2ccc(Cl)c(C(F)(F)F)c2)c1C | 3.78%
11 | CCC(=O)Nc1ccc(C2=NNC(=NC)SC2)cc1 | -4.44%
12 | COc1ccc(-c2nc(Nc3cc(OC)c(OC)c(OC)c3)c3ncn(C(C)C)c3n2)cc1 | 23.6%
13 | COC(=O)N/N=C\c1ccc(-c2cccc(Cl)c2)o1 | -22.7%
14 | COc1ccccc1N1CCN(c2c(-c3ccc(Cl)cc3)c(=O)c2=O)CC1 | 70.2% (active)
15 | CCOC(=O)C1(CCOc2ccccc2)CCN(Cc2cnn(C(C)C)c2)CC1 | 10.3%
16 | CCCOc1ccc(Cc2c(Cl)nc(SC)nc2NC)cc1 | 35.1% (active)
17 | O=C(Nc1ccc(Oc2ccccc2)cc1)c1ccc(F)c(S(=O)(=O)N2CCc3ccccc3C2)c1 | -0.62%
18 | c1ccc(N2CCN(c3nc(NCc4nc5ccccc5[nH]4)c4ncn(-c5ccsc5)c4n3)CC2)nc1 | 68% (active)
19 | Nc1nonc1-c1nc2ccccc2n1CC(=O)N/N=C\c1cccc(F)c1 | 10.8%
20 | CN1CCN(NC(=O)c2cc3c(s2)CCCCC3)CC1 | 12.5%
21 | COc1ccc2ncc(S(=O)(=O)c3ccc(C)cc3)c(N3CCOCC3)c2c1 | -1.64%
22 | CCc1cc(=O)[nH]c(NC2CCN(S(=O)(=O)c3ccccc3)CC2)n1 | 4.67%
23 | Cc1cc(/C=C2/SC(=O)N(C)C2=O)c(C)n1-c1ccc(I)cc1 | -24.8%
24 | CCC(OC(=O)C(CCSC)NC(=O)c1ccccc1)C(=O)Nc1ccc(S(N)(=O)=O)cc1 (stereo not given) | -0.22%
25 | Cc1cc(C)nc(SCC(=O)Nc2cc(C(=O)O)cc([N+](=O)[O-])c2)n1 | -2.98%
